# Pf apPOL block = Pf-apPOL inhibitors, biochemical, fluorescence. Plasmodium falciparum apicoplast DNA polymerase (apPOL). Recombinant Pf-apPOL, molecular beacon fluorescence, 1.5 h. inhibition, % at 10 µM. 210,000 tested, 0.25% active
# mHTT CaM bind = mutant huntingtin-calmodulin interaction inhibitors – biochemical, AlphaScreen, primary screen | AlphaScreen His-mHTT/GST-CaM binding, luminescence | P42858 | inhibition, % at 15 µM | 190,000 tested, 3.6% active;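 further: 0% = both proteins with DMSO and 100% = one protein alone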
# The depositor's hits bear a star; i = inactive; . = no result shown. Sampled rows, rich in hits. Any-hit rate of the full collection: about 3.6%. No stated cut-off is given here; in the data, active means inhibition above about 50%; inactive means the rest.
SMILES,Pf apPOL block,mHTT CaM bind
Cc1ccc(C(=O)CNC(=O)c2ccc(C)cc2)cc1,-3.9,-5.7
Fc1ccc(C2=CC(c3ccccc3OC(F)F)n3ncnc3N2)cc1 (centres undefined),-5.8,10.0
Cc1ccccc1Cn1cnc2c(cnn2CCNC(=O)Cn2cnc3ccccc32)c1=O,-6.2,1.9
COc1ccc(C=C2Oc3c(ccc4c3CN(Cc3cccnc3)CO4)C2=O)c(OC)c1,-5.0,17.8
CC(C)(C)[C@@H]1CCC(=O)N(CC[C@H](Sc2ccccc2)c2ccccc2)CC1,-1.0,-6.3
Cn1c(=O)[nH]c(=O)c2c1nc(Nc1ccc(S(N)(=O)=O)cc1)n2CC(=O)O,-2.0,-7.2
CCCCN1CCc2nc(Nc3ccc(OC)cc3)ncc2C1,-3.5,52.3*
COC(=O)c1cnc2nc(C)ccc2c1Nc1cccc(Br)c1,-19.3,14.5
CCOc1ccc(/C=C2\SC(=N)N(c3ccc4c(c3)OCO4)C2=O)cc1OC,-6.2,11.0
CCC[C@H]1[C@@H](OC(=O)NCCc2c[nH]c3ccccc23)CC[C@@]23CCCN2C(=O)CCC[C@@H]13,0.0,65.0*
Cc1ccc(/C=C2\SC(c3ccccc3)=NC2=O)o1,-6.0,56.0*
Cc1ccccc1C1CC(c2ccc(F)cc2)Nc2nc(N)nn21 (centres undefined),0.8,39.8
CCN1c2cc(C)ccc2-n2cccc2C12CCN(C(=O)Nc1ccc(F)cc1)CC2,-7.7,48.5
CC(=O)N1CCc2cc(Br)cc(S(=O)(=O)CCC(=O)NCc3ccc(C)cc3)c21,-7.7,11.0
Cn1nc(NC(=O)c2ccc(F)cc2Cl)c2c1NC(=O)CC2c1ccco1 (centres undefined),-4.2,-9.8
Cc1nc(-c2nnc(NC(=O)c3cc(Cl)cc(Cl)c3)o2)cs1,8.9,30.8
Cc1c(C(c2ccco2)c2c(C)n(C)n(-c3ccccc3)c2=O)c(=O)n(-c2ccccc2)n1C,3.3,1.0
Cc1ccc(-c2csc(Nc3ccc(Cl)cc3)n2)cc1,-0.1,46.8
Cc1nnc2cc(N3CCN(CC4CCCCC4)CC3)cnn12,15.0,15.0
Cc1cc(C)n(-c2nnc(C)c(=O)[nH]2)n1,-2.3,89.6*
O=C(Nc1ccc(N2CCCC2)cc1)c1cc(Br)ccc1Cl,0.1,86.3*
C=CCc1c(C)nc2nc(SCC(=O)Nc3ccc(C)c(C)c3)nn2c1C,-3.7,53.0*
CCc1ccc(S(=O)(=O)N=C2C=C(Nc3cccc(C(=O)O)c3)C(=O)c3ccccc32)cc1,-3.2,80.0*
Fc1cccc2c1N[C@@H](c1c3ccccc3cc3ccccc13)[C@H]1CC=C[C@@H]21,.,-6.5
COc1ccc(Nc2n[nH]nc2C(=O)Nc2cccc(SC)c2)cc1,1.5,50.0*
SMILES,Pf apPOL block,mHTT CaM bind
COc1ccc(/C=C/C(=O)Nc2nc3n(n2)C(c2ccccc2)C=C(c2ccccc2)N3)cc1 (centres undefined),-3.0,72.0*
Cc1cc(C)nc(NS(=O)(=O)c2ccc(NC(=O)CSc3ncn[nH]3)cc2)n1,61.8*,-2.0
COc1ccc(-c2cc3nc4c(c(=O)n3[nH]2)CN(C(=O)c2ccoc2)CC4)cc1,1.3,-1.3
COc1cc(/C=C/[N+](=O)[O-])cc(Cl)c1OCc1cccc(C(=O)O)c1,-4.2,56.8*
O=[N+]([O-])c1ccc(C2Nc3c(O)ccc(Br)c3C3C=CCC32)cc1 (centres undefined),-9.9,100.0*
O=C(c1cccs1)N1CCC(c2nc(-c3ccncc3)n[nH]2)CC1,-0.5,-1.4
Cc1noc(COC2CCCN(S(=O)(=O)c3ccccc3F)C2)n1 (centres undefined),-3.0,-13.0
CC(C)C1C(=O)N(Cc2cn(CCC3OCCCO3)nn2)CCS(=O)(=O)N1Cc1ccc(-c2ccc(Cl)cc2)cc1 (centres undefined),-18.7,44.4
Cc1ccccc1/C=C1\N=C(c2ccc(C)c([N+](=O)[O-])c2)OC1=O,1.8,55.0*
CC1(C(=O)NCc2ccc(F)cc2)CCCN(S(=O)(=O)c2ccc(F)c(Cl)c2)C1 (centres undefined),0.3,94.7*
Cc1ccccc1OCC(=O)N1N=C(c2ccc(Cl)cc2)CC1(O)C(F)(F)F (centres undefined),4.0,96.0*
O=C(c1ccco1)N1CCN(c2c(Cl)cccc2[N+](=O)[O-])CC1,-6.1,9.2
CCc1ccc(NC(=O)CSc2nnnn2-c2ccc(C(N)=O)cc2)cc1,-4.0,2.9
COc1ccc(C2Oc3c(OC)cccc3C3CC(c4cccs4)=NN32)cc1 (centres undefined),-15.3,50.0*
O=C(Nc1ncc(-c2ccccc2)s1)c1ccccc1Br,2.3,-23.4
OC(c1ccccn1)C1CCN(Cc2cccc(F)c2)CC1 (centres undefined),-6.4,1.5
Cn1c(=O)c2cc(S(=O)(=O)NC3CC3)ccc2n(C)c1=O,.,-2.7
O=[N+]([O-])c1cccc(CN2CCCC2)c1,-2.1,-4.0
Cc1occc1C(=O)Nc1ccccc1NC(=O)c1ccoc1C,4.2,9.1

# Screening results deposited in PubChem BioAssay by University of Kansas High Throughput Screening Laboratory.
